In PubChem BioAssay one finds inhibition data, which are given here for 24 compounds.

A number with no mark means an inactive call. Activity calls are given as the source filed them. Cut-off read from the data, not from the text of the source, unless noted: active = inhibition above about 28%; inactive = the rest.

Assay [1] in a line: StAR promoter reporter inhibitors, counter-screen for LRH-1 inverse agonist project, cell-based, luminescence, high throughput (AID 651611). To be noted: StAR promoter luciferase reporter counterscreen, at 3.6 µM, active compounds read high. For orientation: Counterscreens check selectivity or assay interference.
For assay [2], the target named is Nuclear receptor subfamily 5 group A member 2 (Homo sapiens) (UniProt O00482). Put plainly: LRH-1 (NR5A2) inverse agonists, retest, confirmation, cell-based, luminescence (AID 651613; in the data active = inhibition above about 42%;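 note: HEK293T cells co-transfected with LRH-1 and StAR promoter luciferase reporter; 0% = vehicle wells and 100% = parental cells lacking receptor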). The note with it: cell-based LRH-1 luciferase reporter, inverse agonism; at 3.6 µM; active compounds read high. (In general: A reporter such as luciferase makes a cellular process visible.)
Nuclear receptor subfamily 5 group A member 2 (Homo sapiens), sequence (O00482 whole entry, looked up): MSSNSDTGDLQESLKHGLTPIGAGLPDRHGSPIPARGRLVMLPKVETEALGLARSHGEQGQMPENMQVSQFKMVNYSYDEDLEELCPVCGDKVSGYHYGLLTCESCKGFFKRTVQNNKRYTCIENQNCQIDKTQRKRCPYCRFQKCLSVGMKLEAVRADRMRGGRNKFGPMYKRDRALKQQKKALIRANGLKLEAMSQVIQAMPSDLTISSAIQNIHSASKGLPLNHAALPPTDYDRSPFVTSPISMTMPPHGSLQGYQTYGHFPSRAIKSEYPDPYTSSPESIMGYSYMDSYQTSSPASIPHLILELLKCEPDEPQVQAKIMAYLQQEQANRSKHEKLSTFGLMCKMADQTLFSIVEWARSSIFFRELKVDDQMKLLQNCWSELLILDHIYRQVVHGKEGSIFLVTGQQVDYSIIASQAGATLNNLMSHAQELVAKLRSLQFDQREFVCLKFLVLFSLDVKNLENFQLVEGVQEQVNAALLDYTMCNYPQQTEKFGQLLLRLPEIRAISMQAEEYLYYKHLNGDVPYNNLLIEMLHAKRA

Assay [3] concerns the target Steroidogenic factor 1 (Homo sapiens) (UniProt Q13285). Put plainly: SF1 (NR5A1) inverse agonists, counter-screen for LRH-1 inverse agonist project, cell-based, luminescence, high throughput (AID 651614; in the data active = inhibition above about 44%;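 note: cells cotransfected with StAR promoter reporter and SF1 expression vector; 0% = vehicle on cells with receptor and 100% = vehicle on cells lacking receptor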). The note with it: cell-based SF1 luciferase reporter, at 3.6 µM, active compounds read high.
The nature of assay [4]: VP16 transactivation reporter inhibitors, counter-screen for LRH-1 inverse agonist project, cell-based, luminescence, high throughput (AID 651615; in the data active = inhibition above about 33%). The note with it: Gal4-VP16 luciferase reporter cells, at 3.6 µM, active compounds read high.

Steroidogenic factor 1 (Homo sapiens), sequence (Q13285 whole entry, looked up, the tested form may be a part): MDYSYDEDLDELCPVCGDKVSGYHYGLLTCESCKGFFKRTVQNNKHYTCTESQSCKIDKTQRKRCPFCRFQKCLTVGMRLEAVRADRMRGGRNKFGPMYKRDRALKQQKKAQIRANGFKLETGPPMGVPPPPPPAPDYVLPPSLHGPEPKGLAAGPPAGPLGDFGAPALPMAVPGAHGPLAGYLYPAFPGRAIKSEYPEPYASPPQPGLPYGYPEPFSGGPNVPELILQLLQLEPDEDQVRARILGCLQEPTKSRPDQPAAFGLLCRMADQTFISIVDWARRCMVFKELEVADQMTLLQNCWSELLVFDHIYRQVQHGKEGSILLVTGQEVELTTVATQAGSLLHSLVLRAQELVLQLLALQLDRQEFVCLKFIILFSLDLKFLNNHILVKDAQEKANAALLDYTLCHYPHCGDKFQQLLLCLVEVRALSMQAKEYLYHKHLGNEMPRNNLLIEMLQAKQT

`COc1ccc(S(=O)(=O)N2CCN(CC(=O)Nc3ccc(C)c(F)c3)CC2)cc1`: the inhibition in assay [1] is 17.5%; in assay [2], 58.6% (active); in assay [3], 51.9% (active); in assay [4] it was -4.75%.
In the case of `Cn1c(SCC(=O)Nc2ccc(N3CCOCC3)cc2)nnc1-c1ccccc1`, the inhibition is 0.41% in assay [1], 46.2% (active) in assay [2], 47.5% (active) in assay [3] and -12.2% in assay [4].
The corresponding values for `COc1ccccc1-c1cc(NC=O)c2ncc(-c3ccc(S(C)(=O)=O)cc3)n2c1` are 31.8% (active), 42.8% (active), 46.9% (active) and -33.2%.
For the compound `Cc1ccccc1-c1nnc(SCC(=O)Nc2cccc(C)c2C)o1`, the inhibition in assay [1] was -7.62%; in assay [2], 24.8%; in assay [3], 26.9%; in assay [4] it was -3.77%.
Consider `Cc1ccc(S(=O)(=O)Nc2ccc3c(c2)n(C)c(=O)n3C)cc1`, for which the inhibition was 40.1% (active) in assay [1], 48.8% (active) in assay [2], 38.3% in assay [3] and -96.8% in assay [4].
The corresponding values for `N=c1sccn1CC(=O)Nc1ccc(S(N)(=O)=O)cc1` are 17.1%, 54.1% (active), 50.5% (active) and -2.17%.
The corresponding values for `O=C1c2ccccc2-n2c1nc1ccccc1c2=O` are 41.1% (active), 66.7% (active), 57.8% (active) and 51% (active).
The corresponding values for `CN(C)C(=O)Cn1c(SCC(=O)Nc2ccc3c(c2)OCO3)nc2ccccc21` are -0.98%, 22.2%, 28.2% and -0.46%.
Consider `NC(=O)C1CCN(C(=O)COc2ccc3c4c(c(=O)oc3c2)CCCC4)CC1`, for which the inhibition was 12.7% in assay [1], 59.3% (active) in assay [2], 50.3% (active) in assay [3] and -6.57% in assay [4].
For `O=[N+]([O-])c1ccc(/C=N/n2c(CO)nc3ccccc32)s1`, in that order: 16.3%, 62.2% (active), 59.9% (active) and 2.51%.
The corresponding values for `N#Cc1ccc(NC(=O)COc2ccc(-n3cnnn3)cc2)cc1` are 11.7%, 38.2%, 35.9% and -2.83%.
As to `O=C(Nc1nc(-c2cccs2)cs1)c1ccc([N+](=O)[O-])o1`, the inhibition in assay [1] is -1.18%; in assay [2], 51.9% (active); in assay [3], 62.9% (active); in assay [4], -34.9%.
As for `COc1ccc(/C=N/NC(=O)c2ccc(NC(=O)c3cccc([N+](=O)[O-])c3)cc2)c(OC)c1`, the inhibition in assay [1] is 13.1%; in assay [2] it was 53.6% (active); in assay [3] it was 46.5% (active); in assay [4], 2.35%.
The corresponding values for `CCC(C)n1c(SCC(=O)NCCc2ccc(S(N)(=O)=O)cc2)nc2ccsc2c1=O` (stereo unspecified) are 10.6%, 48.7% (active), 52.6% (active) and -3.41%.
For `CCOC(=O)N1CCc2cc(OC)c(OC)c3c2c1cc1cc(OC)c(OC)cc13`, in that order: 60.1% (active), 70.3% (active), 67.3% (active) and -28.7%.
Regarding `CC1(C(=O)NCc2ccco2)Cc2c(-c3ccccc3)ccnc2O1` (stereo unspecified), the inhibition in assay [1] is 42% (active); in assay [2], 36.3%; in assay [3] it was 59% (active); in assay [4], 26.6%.
On to `CN(CCC#N)Cc1cc(=O)oc2ccc3ccccc3c12`, for which the inhibition in assay [1] was 13.8%; in assay [2], 55.2% (active); in assay [3], 46.2% (active); in assay [4], 5.57%.
Turning to `O=[N+]([O-])c1ccc(N2CCCC2)cc1NC1CC1`, the inhibition was 0.53% in assay [1], 47.1% (active) in assay [2], 47.3% (active) in assay [3] and -3.08% in assay [4].
For `COCCn1c(SCC(=O)Nc2ccc(NC(C)=O)cc2)nc2ccccc2c1=O`, in that order: 17%, 57.9% (active), 52% (active) and 2.35%.
The corresponding values for `CCOC(=O)c1c(C)[nH]c(C(=O)COC(=O)/C=C/c2ccc3c(c2)OCO3)c1C` are 13%, 36.5%, 43.6% (active) and 7.82%.
For `O=C(COc1ccc2c3c(c(=O)oc2c1)CCC3)NCc1ccncc1`, in that order: 0.83%, 50% (active), 41.4% and -2.51%.
Turning to `O=C(COC(=O)CCN1C(=O)C2CC=CCC2C1=O)NCCc1ccc(F)cc1` (stereo unspecified), the inhibition in assay [1] is 7.75%; in assay [2], 63.2% (active); in assay [3], 55% (active); in assay [4], -1.34%.
Regarding `Cc1ccc2nsnc2c1NC(=O)c1ccc([N+](=O)[O-])o1`, the inhibition in assay [1] was 14.4%; in assay [2], 57.8% (active); in assay [3], 55.7% (active); in assay [4] it was -22.5%.
Consider `CCN(CC)S(=O)(=O)c1ccc(N2CCCC2)c(NC(=O)c2ccc([N+](=O)[O-])o2)c1`, for which the inhibition in assay [1] is 19.4%; in assay [2] it was 55.4% (active); in assay [3] it was 56.6% (active); in assay [4], 10.5%.

The inhibition is the change of the read-out against control, counted positive when it falls.
